Experiments:
Conditions in all cases: concentration: 1 μM, replicates: in singlicate; n = 1
ABL2 = system: ABL2
ACVR1B = system: ACVR1B
ACVR1 = system: ACVR1
ACVR2A = system: ACVR2A
ACVR2B = system: ACVR2B
ACVRL1 = system: ACVRL1
ADCK3 = system: T1, ADCK3
T1 construct: gene CABC1

ADCK4 = system: ADCK4
AKT1 = system: AKT1
AKT2 = system: AKT2
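Note: KINOMEscan kinase panel screen.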

## Cl.O=S(=O)(c1cccc(F)c1)c1ccc(Nc2ncnc3cc(Br)sc23)cc1Cl [GSK306886]
ABL2
  %Inh: 0%
ACVR1B
  %Inh: 0%
ACVR1
  %Inh: 18%
ACVR2A
  %Inh: 0%
ACVR2B
  %Inh: 0%
ACVRL1
  %Inh: 7%
ADCK3
  %Inh: 11%
ADCK4
  %Inh: 22%
AKT1
  %Inh: 0%
AKT2
  %Inh: 3%

## CCc1nc(-c2cccc(C)c2)c(-c2ccnc(NC(=O)c3ccccc3)c2)s1
ABL2
  %Inh: 27%
ACVR1B
  %Inh: 12%
ACVR1
  %Inh: 0%
ACVR2A
  %Inh: 0%
ACVR2B
  %Inh: 0%
ACVRL1
  %Inh: 0%
ADCK3
  %Inh: 17%
ADCK4
  %Inh: 20%
AKT1
  %Inh: 0%
AKT2
  %Inh: 13%

## CCn1c(-c2ccncc2)nc2cnccc21 [SB-735216]
ABL2
  %Inh: 0%
ACVR1B
  %Inh: 14%
ACVR1
  %Inh: 40%
ACVR2A
  %Inh: 0%
ACVR2B
  %Inh: 4%
ACVRL1
  %Inh: 0%
ADCK3
  %Inh: 15%
ADCK4
  %Inh: 6%
AKT1
  %Inh: 0%
AKT2
  %Inh: 0%

## CC(C)(C)OC(=O)NC1CCCN(c2cc(-c3ccc4c(N)n[nH]c4c3)nc(N)n2)C1 (centres unmarked) [GSK2286096]
ABL2
  %Inh: 6%
ACVR1B
  %Inh: 0%
ACVR1
  %Inh: 0%
ACVR2A
  %Inh: 0%
ACVR2B
  %Inh: 0%
ACVRL1
  %Inh: 0%
ADCK3
  %Inh: 8%
ADCK4
  %Inh: 5%
AKT1
  %Inh: 0%
AKT2
  %Inh: 0%

## Nc1nc(-c2ccccn2)c(-c2ccnc3ccccc23)s1 [GW548057]
ABL2
  %Inh: 14%
ACVR1B
  %Inh: 59%
ACVR1
  %Inh: 18%
ACVR2A
  %Inh: 0%
ACVR2B
  %Inh: 56%
ACVRL1
  %Inh: 0%
ADCK3
  %Inh: 9%
ADCK4
  %Inh: 44%
AKT1
  %Inh: 0%
AKT2
  %Inh: 0%

## Clc1cccc(-c2nc(Nc3ccncc3)c3ccccc3n2)c1 [GW873004]
ABL2
  %Inh: 28%
ACVR1B
  %Inh: 72%
ACVR1
  %Inh: 0%
ACVR2A
  %Inh: 25%
ACVR2B
  %Inh: 15%
ACVRL1
  %Inh: 9%
ADCK3
  %Inh: 30%
ADCK4
  %Inh: 20%
AKT1
  %Inh: 11%
AKT2
  %Inh: 0%

## COc1ccc(NC(=O)c2ccc(-c3cc(-c4nnc(C)o4)ccc3C)cc2)cc1 [GW595885]
ABL2
  %Inh: 16%
ACVR1B
  %Inh: 0%
ACVR1
  %Inh: 0%
ACVR2A
  %Inh: 0%
ACVR2B
  %Inh: 5%
ACVRL1
  %Inh: 0%
ADCK3
  %Inh: 0%
ADCK4
  %Inh: 28%
AKT1
  %Inh: 0%
AKT2
  %Inh: 0%

## OCCOCCn1ccc2ncnc(Nc3ccc(Oc4cccc(Cl)c4)c(Cl)c3)c21
ABL2
  %Inh: 0%
ACVR1B
  %Inh: 0%
ACVR1
  %Inh: 0%
ACVR2A
  %Inh: 8%
ACVR2B
  %Inh: 0%
ACVRL1
  %Inh: 0%
ADCK3
  %Inh: 2%
ADCK4
  %Inh: 0%
AKT1
  %Inh: 0%
AKT2
  %Inh: 0%

## COc1ccc(Nc2nccc(N3CCC(NC(=O)Nc4ccc5c(c4)OCO5)C3)n2)cc1 (centres unmarked) [GSK1379745]
ABL2
  %Inh: 18%
ACVR1B
  %Inh: 0%
ACVR1
  %Inh: 1%
ACVR2A
  %Inh: 0%
ACVR2B
  %Inh: 5%
ACVRL1
  %Inh: 0%
ADCK3
  %Inh: 17%
ADCK4
  %Inh: 41%
AKT1
  %Inh: 0%
AKT2
  %Inh: 7%

## CC(C)(C)c1ccc(-n2cnc3c(N)ncnc32)cc1 [SKF-97263]
ABL2
  %Inh: 7%
ACVR1B
  %Inh: 0%
ACVR1
  %Inh: 10%
ACVR2A
  %Inh: 7%
ACVR2B
  %Inh: 0%
ACVRL1
  %Inh: 0%
ADCK3
  %Inh: 23%
ADCK4
  %Inh: 0%
AKT1
  %Inh: 0%
AKT2
  %Inh: 12%

## O=C(Nc1ccccc1)Nc1ccc(Oc2ccc3nccn3n2)cc1
ABL2
  %Inh: 27%
ACVR1B
  %Inh: 0%
ACVR1
  %Inh: 5%
ACVR2A
  %Inh: 24%
ACVR2B
  %Inh: 9%
ACVRL1
  %Inh: 0%
ADCK3
  %Inh: 15%
ADCK4
  %Inh: 1%
AKT1
  %Inh: 13%
AKT2
  %Inh: 0%

## Cl.Fc1ccccc1COc1ccc(Nc2ncnc3ccc(-c4nnc(C(F)(F)F)o4)cc23)cc1Cl [GW424170]
ABL2
  %Inh: 0%
ACVR1B
  %Inh: 0%
ACVR1
  %Inh: 0%
ACVR2A
  %Inh: 0%
ACVR2B
  %Inh: 0%
ACVRL1
  %Inh: 0%
ADCK3
  %Inh: 0%
ADCK4
  %Inh: 22%
AKT1
  %Inh: 0%
AKT2
  %Inh: 0%

## CC(=O)Nc1n[nH]c2ncc(-c3ccccc3)cc12 [SB-548492]
ABL2
  %Inh: 11%
ACVR1B
  %Inh: 2%
ACVR1
  %Inh: 13%
ACVR2A
  %Inh: 37%
ACVR2B
  %Inh: 10%
ACVRL1
  %Inh: 0%
ADCK3
  %Inh: 0%
ADCK4
  %Inh: 0%
AKT1
  %Inh: 0%
AKT2
  %Inh: 0%

## Cc1ccc(NC(=O)c2cccc(C#N)c2)cc1-c1ccc(C(=O)Nc2ccncc2)cc1 [GSK1398463]
ABL2
  %Inh: 54%
ACVR1B
  %Inh: 0%
ACVR1
  %Inh: 18%
ACVR2A
  %Inh: 0%
ACVR2B
  %Inh: 0%
ACVRL1
  %Inh: 2%
ADCK3
  %Inh: 18%
ADCK4
  %Inh: 6%
AKT1
  %Inh: 0%
AKT2
  %Inh: 0%

## Fc1ccc(Nc2nccc(-c3c(-c4ccc(Cl)cc4)nn4ncccc34)n2)cc1F [GW829058]
ABL2
  %Inh: 19%
ACVR1B
  %Inh: 20%
ACVR1
  %Inh: 0%
ACVR2A
  %Inh: 0%
ACVR2B
  %Inh: 0%
ACVRL1
  %Inh: 0%
ADCK3
  %Inh: 0%
ADCK4
  %Inh: 0%
AKT1
  %Inh: 18%
AKT2
  %Inh: 9%

## Fc1cccc(COc2ccc(Nc3ncnc4nn5ccccc5c34)cc2Cl)c1 [GW689066]
ABL2
  %Inh: 1%
ACVR1B
  %Inh: 0%
ACVR1
  %Inh: 0%
ACVR2A
  %Inh: 0%
ACVR2B
  %Inh: 0%
ACVRL1
  %Inh: 0%
ADCK3
  %Inh: 5%
ADCK4
  %Inh: 42%
AKT1
  %Inh: 0%
AKT2
  %Inh: 3%

## CCc1nc(-c2cccc(N(C)S(=O)(=O)c3ccccc3)c2)c(-c2ccnc(Nc3ccc(N4CCN(C(C)=O)CC4)nc3)n2)s1 [GSK1645895]
ABL2
  %Inh: 23%
ACVR1B
  %Inh: 0%
ACVR1
  %Inh: 0%
ACVR2A
  %Inh: 0%
ACVR2B
  %Inh: 0%
ACVRL1
  %Inh: 0%
ADCK3
  %Inh: 16%
ADCK4
  %Inh: 19%
AKT1
  %Inh: 0%
AKT2
  %Inh: 0%

## O=c1cc(N2CCOCC2)nc2n(Cc3cccc(Cl)c3)ccn12 [GSK2296823]
ABL2
  %Inh: 12%
ACVR1B
  %Inh: 0%
ACVR1
  %Inh: 0%
ACVR2A
  %Inh: 0%
ACVR2B
  %Inh: 0%
ACVRL1
  %Inh: 0%
ADCK3
  %Inh: 24%
ADCK4
  %Inh: 0%
AKT1
  %Inh: 0%
AKT2
  %Inh: 3%

## Cl.Cl.c1ccc(-c2cc3ccncc3cc2OC2CCNCC2)cc1 [GSK1122999]
ABL2
  %Inh: 8%
ACVR1B
  %Inh: 0%
ACVR1
  %Inh: 22%
ACVR2A
  %Inh: 0%
ACVR2B
  %Inh: 0%
ACVRL1
  %Inh: 0%
ADCK3
  %Inh: 22%
ADCK4
  %Inh: 42%
AKT1
  %Inh: 0%
AKT2
  %Inh: 0%

## COC(=O)c1cccc(NC(=O)NCCNc2ccnc(Nc3ccc(F)cc3)n2)c1 [GSK1379883]
ABL2
  %Inh: 1%
ACVR1B
  %Inh: 0%
ACVR1
  %Inh: 6%
ACVR2A
  %Inh: 0%
ACVR2B
  %Inh: 0%
ACVRL1
  %Inh: 0%
ADCK3
  %Inh: 15%
ADCK4
  %Inh: 48%
AKT1
  %Inh: 0%
AKT2
  %Inh: 0%
